OPRM1-OPRD1 ag: OPRM1-OPRD1 heterodimerization agonism; activation, % at 9.3 µM; cells, luminescence; 340,000 compounds, 0.3% hits; P35372+P41143; in the data active = activation above about 18%
Target sequence (P35372 whole entry, looked up): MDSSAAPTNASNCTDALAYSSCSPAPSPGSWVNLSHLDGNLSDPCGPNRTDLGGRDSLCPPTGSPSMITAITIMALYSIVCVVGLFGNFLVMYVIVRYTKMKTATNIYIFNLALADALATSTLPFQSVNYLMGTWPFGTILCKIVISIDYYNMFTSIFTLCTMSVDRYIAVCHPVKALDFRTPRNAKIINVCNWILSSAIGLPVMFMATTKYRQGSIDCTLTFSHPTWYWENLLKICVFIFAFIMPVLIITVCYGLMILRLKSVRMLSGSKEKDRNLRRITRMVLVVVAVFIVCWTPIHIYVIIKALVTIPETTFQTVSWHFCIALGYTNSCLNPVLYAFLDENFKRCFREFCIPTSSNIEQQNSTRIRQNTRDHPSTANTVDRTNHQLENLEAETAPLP
Target sequence (P41143 whole entry, looked up): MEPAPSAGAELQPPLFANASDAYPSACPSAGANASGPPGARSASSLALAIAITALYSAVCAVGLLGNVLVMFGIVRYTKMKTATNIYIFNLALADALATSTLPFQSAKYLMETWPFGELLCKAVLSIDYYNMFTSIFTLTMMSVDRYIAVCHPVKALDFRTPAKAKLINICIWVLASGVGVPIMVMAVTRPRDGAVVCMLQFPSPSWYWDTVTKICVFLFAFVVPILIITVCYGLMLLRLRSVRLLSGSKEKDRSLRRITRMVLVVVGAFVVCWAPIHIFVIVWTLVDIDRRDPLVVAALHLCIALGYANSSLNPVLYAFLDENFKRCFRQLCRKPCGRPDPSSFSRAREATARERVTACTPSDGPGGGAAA
m5-HT2A agonist: activates the mouse 5-HT2A serotonin receptor; P35363; CHO-K1 mHTR2A beta-arrestin complementation, luminescence; percent of 30 µM serotonin response; activation, % at 7.6 µM; 360,000 compounds, 0.66% hits; AID 624169;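 active = activation above a run cutoff, the mean activation of all tested compounds plus 3 SD, cut at about 14% in these data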
HTR5A inv ag: HTR5A inverse agonism, opioid heterodimer counter-screen; P47898; HTR5A cell line, luminescence; inhibition, % at 9.3 µM; 340,000 compounds, 0.083% hits; in the data active = inhibition mostly above about 23%, no sharp cut-off; inactive = mostly below about 18%
OPRM1-OPRD1 inv: inverse agonist of human OPRM1-OPRD1 heterodimerization. P35372+P41143. cell-based MOR-DOR heterodimer luminescence, inverse agonism. inhibition, % at 9.3 µM. 340,000 compounds, 0.21% hits; in the data active = inhibition above about 22%, passing the limit was not always enough
HTR5A ag ctr: activates human HTR5A in OPRM1-OPRD1 agonist counter-screen | HTR5A agonist assay, luminescence, cell-based | 340,000 compounds, 0.61% hits | activation, % at 9.3 µM | AID 504692 | P47898; in the data active = activation mostly above about 9.5%, no sharp cut-off; inactive = mostly below about 7.6%
OPRM1-D1 inv cf: OPRM1-OPRD1 heterodimer inverse agonism, confirmation; shares compounds with OPRM1-OPRD1 inv; 580 compounds, 20% hits; inhibition, % at 9.3 µM; cells expressing OPRM1/OPRD1 heterodimer, luminescence; in the data active = inhibition above about 32%
HTR5A inv count: inverse agonist of human HTR5A in OPRM1-OPRD1 counter-screen; shares compounds with OPRM1-OPRD1 inv; HTR5A-expressing cells, luminescence, inverse agonism; inhibition, % at 9.3 µM; 580 tested, under 10 active; AID 504914; call rule not given here
Hits are given with their value; 0 = inactive; - = not tested or not shown. Rows were chosen to be rich in hits. Some 1.6% of all compounds tested hit in one or more screens of this group.

SMILES	OPRM1-OPRD1 ag	m5-HT2A agonist	HTR5A inv ag	OPRM1-OPRD1 inv	HTR5A ag ctr	OPRM1-D1 inv cf	HTR5A inv count
CC1(C)CC(=O)C2=C(C1)OC(N)=C(C#N)C21CCN(Cc2ccccc2)CC1	0	0	0	0	0	-	-
OC1c2c(F)cccc2N=C2CCCCCN21 (stereo not drawn)	-	0	-	-	-	-	-
O=C(COC(=O)c1cc(S(=O)(=O)NCc2ccccc2)ccc1O)c1cc2ccccc2o1	0	0	0	40.5	0	0	0
O=C(COC(=O)c1ccccc1F)c1ccc(-n2nncc2-c2ccco2)cc1	0	0	0	32.8	0	0	0
CCOC(=O)C1Oc2ccccc2C(C(=O)OC)=C1C(=O)OC (stereo not drawn)	0	0	0	40	0	0	0
COc1ccc(Cc2c(O)nc(SCC(=O)c3ccc(OC)cc3)[nH]c2=O)cc1	0	0	0	0	0	-	-
COc1ccc(/C=C(\NC(=O)c2ccccc2)C(=O)NCCC(=O)O)cc1	0	0	0	0	0	-	-
Cc1ccc2c(c1)C(=O)C(=O)N2Cc1ccccc1	0	0	0	37.7	0	0	0
NN=C1C(=O)c2cccc3cccc1c23	0	0	0	57	0	0	0
Cc1ccnc2nc(C(=O)OCC(=O)NC3CCCC(C)C3C)nn12 (stereo not drawn)	0	0	0	0	0	-	-
COc1ccc(-c2nc3nc(N)nn3cc2C)cc1F	0	0	0	0	0	-	-
CCCn1c2ccccc2c2nnc(SCC(=O)Nc3ncccn3)nc21	0	0	0	31.7	0	0	0
CCCCC(=O)NC(=S)NNC(=O)CCc1ccccc1	0	0	0	39.1	0	0	0
O=C(NC1CCCc2ccccc21)C1CCCN(S(=O)(=O)c2cnc[nH]2)C1 (stereo not drawn)	0	0	0	0	0	-	-
COC(=O)c1[nH]c(=O)c2ccccc2c1O	0	0	0	42.3	0	0	0
C/C(=N/N1CCN(Cc2ccccc2)CC1)c1ccc(Br)cc1	0	0	0	0	0	-	-
Cc1cc(C)nc(-n2nc(C)c3c(C(=O)O)cc(-c4cccc(Br)c4)nc32)n1	0	0	0	0	0	-	-
O=C1C(=O)N(Cc2cccc([N+](=O)[O-])c2)c2ccccc21	0	0	0	51.6	0	0	0
COc1ccc(C2C(C#N)=C3NC(=O)c4c(sc5c4CCCCC5)N3C3=C2C(=O)CC(C)(C)C3)cc1 (stereo not drawn)	0	0	0	0	0	-	-
O=C(c1cc(F)ccc1F)N1CCC(N2CCC(C(=O)N3CCCC3)CC2)CC1	0	0	0	0	0	-	-
Cn1c(=O)[nH]c(=O)c2c1nc(Br)n2C/C=N/Nc1ccccc1	0	0	0	35	0	0	0
Cc1cccc(NC(=S)NC(=O)c2ccco2)n1	0	0	0	21.8	0	0	0
CCCn1c(SCC(=O)NCCCN2CCCC2=O)nc2ccccc2c1=O	0	0	0	0	0	-	-
CC(C)C1OC2c3cccc4cccc(c34)C2N1c1ccccc1 (stereo not drawn)	0	0	0	65	0	0	0
O=C(NNc1ccc(Cl)cc1)c1sccc1Cl	0	0	0	46.6	0	0	0
SMILES	OPRM1-OPRD1 ag	m5-HT2A agonist	HTR5A inv ag	OPRM1-OPRD1 inv	HTR5A ag ctr	OPRM1-D1 inv cf	HTR5A inv count
COc1ccc(S(=O)(=O)N2CN3CCN(C3)C2)cc1	0	0	0	0	0	-	-
O=C1c2ccccc2-c2c1nc1c([n+]2[O-])CCCC1	0	0	0	92.7	0	0	0
COc1ccc(S(=O)(=O)N2CCN(Cc3cccc(OC)c3OC)CC2)cc1	0	0	0	0	0	-	-
COc1ccc2c(c1)C(=O)C(=O)N2CCS(=O)(=O)c1ccccc1	0	0	0	70	0	0	0
CC(=O)C(Cc1ccccc1)NC(=O)CN1CCc2ccccc2C1 (stereo not drawn)	0	0	0	0	0	-	-
Cc1ccc(SCC(=O)OCC(=O)N(CC(C)C)C2CCS(=O)(=O)C2)cc1C (stereo not drawn)	0	0	0	23.7	0	0	0
CC1(C)CN(c2ccccc2)N(C(=O)c2ccc(C#N)cc2)C1=O	0	0	0	51.5	0	0	0

Screening data from PubChem.
